The full list was thinned out, with hits kept by preference.
SARS PLP yeast – inhibitors of SARS-CoV papain-like protease in yeast. S. cerevisiae expressing SARS-CoV PLpro, growth rescue. Potency, µM (doses to about 32.9 µM), for inactives: at the highest dose activity, positive = growth rescue, usual class: activators. 0.19% of 330,000 active. AID 485353; calls by dose curve; also: potency is read from the fitted curve at half-maximal effect; 0% is about no effect; nearly all actives have a fitted effect of over 55% in size
CHX counter – counter-screen for Shiga toxin inhibitors: cycloheximide protein synthesis inhibition; cell reporter, cycloheximide protein synthesis inhibition counterscreen; max response, %; 12% of 300,000 active; AID 2314; in the data active = max response mostly above about 13%, no sharp cut-off; inactive = mostly below about 14%; also: read at 38.3 µM for the half of the compounds with a filed dose; 0% is about no effect
AmpC inh detg – blocks E. coli AmpC beta-lactamase in detergent assay. P00811. AmpC hydrolysis of nitrocefin, absorbance 480 nm, 0.01% Triton. Potency, µM (doses to about 114 µM), for inactives: top-dose activity change, negative = inhibition, actives largely listed as inhibitors. 0.041% of 370,000 active. AID 485294;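 also: potency is read from the fitted curve at half-maximal effect; 0% = no-compound wells and -100% = no-enzyme wells; nearly all actives have a fitted effect of over 25% in size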
Target sequence (P00811 whole entry, looked up): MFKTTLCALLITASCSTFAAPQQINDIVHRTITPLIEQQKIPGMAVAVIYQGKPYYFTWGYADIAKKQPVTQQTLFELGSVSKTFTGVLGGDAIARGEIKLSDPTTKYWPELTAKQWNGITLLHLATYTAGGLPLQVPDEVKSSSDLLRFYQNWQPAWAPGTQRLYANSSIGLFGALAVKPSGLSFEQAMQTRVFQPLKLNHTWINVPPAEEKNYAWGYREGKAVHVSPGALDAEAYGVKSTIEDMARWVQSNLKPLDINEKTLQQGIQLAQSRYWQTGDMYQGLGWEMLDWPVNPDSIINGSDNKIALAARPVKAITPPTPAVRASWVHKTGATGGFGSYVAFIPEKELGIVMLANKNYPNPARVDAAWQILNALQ
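20 mM phosphate pH 7.0 + 0.01% (detergent screen) or 0.0001% Triton X-100; 5.3 nM AmpC reagent; cpd preinc 15 min RT; nitrocefin (800 uM stock) to start; A480 q20 s × 4 min; Activity was normalised to no-enzyme and no-compound control wells.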
AMA1 RON2 block – disrupts binding of P. falciparum AMA1 to RON2 | AlphaScreen AMA1-biotinylated RON2 peptide binding | Potency, µM (highest dose often 58.2 µM), inactives show at the top dose activity change, negative = inhibition, most hits filed as inhibitors | 0.2% of 360,000 active | AID 720542;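 also: potency is read from the fitted curve at half-maximal effect; 0% = vehicle wells and -100% = peptide control; nearly all actives have a fitted effect of over 45% in size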
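AMA1 (3D7) with his tag at 25 nM final met compounds first, then biotinylated RON2 peptide at 25 nM; detection used donor plus acceptor beads, 10 µg/mL apiece, read by AlphaScreen after 30 min at room temperature.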
AmpC no deterg – AmpC beta-lactamase inhibition without detergent | P00811 | AmpC nitrocefin hydrolysis, absorbance 480 nm, 0.0001% Triton | Potency, µM (titrated, usually from 57.1 µM), for inactives: at the top dose activity change, negative = inhibition, actives largely listed as inhibitors | 0.52% of 330,000 active | AID 485341;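 also: potency is read from the fitted curve at half-maximal effect; plate controls were no compound for no effect and no enzyme for full effect; nearly all actives have a fitted effect of over 20% in size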
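20 mM phosphate pH 7.0 + 0.01% (detergent screen) or 0.0001% Triton X-100; 5.3 nM AmpC reagent; cpd preinc 15 min RT; nitrocefin (800 uM stock) to start; A480 q20 s × 4 min; Activity was normalised to no-enzyme and no-compound control wells.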
Shiga toxin inh – blocks Shiga toxin action in Vero cells | Vero cells, Shiga toxin protein synthesis inhibition reporter | 9.2% of 290,000 active | inhibition, % at 38.7 µM; in the data active = inhibition mostly above about 28%, no sharp cut-off; inactive = mostly below about 43%; also: 0% is about no effect
The depositor's hits bear a star; ? = inconclusive; nt = no result given; + = active, no number; [ ] = another dose, or the depositor's remark. Unless noted, calls follow the shape of the dose curve; as a rule, active = well fitted curve in the direction sought with a large enough effect; inconclusive = small, poorly fitted or top-dose-only effect, or another doubt; inactive = no such curve, though single readings can be large; an effect the other way counts as inactive or inconclusive.

SMILES | SARS PLP yeast | CHX counter | AmpC inh detg | AMA1 RON2 block | AmpC no deterg | Shiga toxin inh
O=C(CSc1nnc(-c2ccccc2)o1)N1CCCC1 | 0.2% | 15.3* | 0.1% | 8.8% | -18.3% | 58.5
CC1CCc2c(sc3ncnc(NCCCOC(C)C)c23)C1 (centres undefined) | -13.5% | 13.6 | -0.6% | -11.0% | 112.7% | 15.2
Cn1c(=O)oc2cc(S(=O)(=O)NCCC(=O)NC3CCCc4ccccc43)ccc21 (centres undefined) | 1.2% | 3.1 | 1.9% | -7.9% | 1.4% | -5.3
CCCCN(C(=O)CNC(=O)c1cccs1)C(C(=O)NC1CCCC1)c1ccncc1 (centres undefined) | -0.2% | 28.4* | 2.6% | -3.3% | -27.3% | 46.4
O=C(Nc1cccc(F)c1)c1ccco1 | 0.3% | 29.2* | -5.0% | -19.4% | -6.1% | 42.4*
Oc1ccccc1-c1cc(-c2ccc(F)cc2)n[nH]1 | -5.5% | 30.5* | ? | 67.2% | -48.1% | nt
Cc1cc(C)n2ncc(C(=O)NC3CCCCC3)c2n1 | -0.5% | -1.9 | 2.4% | -23.2% | -27.2% | -3.7
CCN1CCN(C(=O)c2cc3ccc(OC)cc3[nH]2)CC1 | 1.5% | 30.5* | 1.1% | -2.1% | -12.0% | 60.2*
CCOC(=O)c1c(NC(=O)c2cc(CC(C)C)on2)sc(C(C)=O)c1C | 3.7% | -2.7 | ? | 25.3% | -30.7% | 11.0
N=C1/C(=C/c2ccc(OCc3ccccc3)cc2)C(=O)N=C2SC(CC(=O)N3CCOCC3)=NN12 | -9.7% | 15.4* | ? | 25.5% | -7.7% | 32.1
O=C(N/N=C/C1CC=CCC1)c1cc(Br)ccc1O (centres undefined) | ? | 30.5* | -8.6% | -2.0% | ? | 9.1
CC(=O)c1ccc(NC(=O)CSc2nc(N3CCOCC3)nc(N3CCOCC3)n2)cc1 | 1.2% | 42.1* | ? | -10.5% | 9.3% | 61.9*
Cc1cccc(-n2ncc3c(N)ncnc32)c1 | -8.6% | 52.4* | -1.0% | -8.0% | -11.9% | 92.8
COc1ccc(Nc2nc(OC)nc(OC)n2)cc1 | 0.5% | 8.0 | ? | 10.9% | -2.5% | 22.2
COc1ccc(CN(Cc2cccn2C)S(=O)(=O)c2ccc(F)cc2)cc1 | -1.0% | 2.9 | -0.9% | -19.0% | -38.6% | -4.4
CCOC(=S)SCc1cn2ccccc2n1 | -2.3% | 29.9* | ? | -8.4% | -19.2% | 42.3*
CC1CC1C(=O)Nc1nc(-c2ccc(Cl)s2)cs1 (centres undefined) | -0.4% | 37.5* | -13.8% | -10.8% | -30.5%[11.4 µM] | 130.5*
O=C(OCc1ccc(Cl)c(Cl)c1)c1ccc[nH]1 | -32.8% | 22.5* | -6.3% | -15.8% | -34.5% | 110.8*
CC1CC(C)CN(C(=O)CSCC(=O)Nc2nc(-c3cccs3)cs2)C1 (centres undefined) | 1.8% | 2.1 | ? | 31.2% | -14.0% | 41.4
Cc1ccc(-c2cc(-c3ccc(C)cc3O)[nH]n2)cc1 | -13.8% | 41.3* | -4.8% | 159.4% | -36.6% | 50.9*
O=C(Nc1ccc(/C=C/c2nc3ccccc3o2)cc1)c1cccc(C(F)(F)F)c1 | -4.3% | 34.2* | 1.1% | 9.9% | -39.7% | 102.2*
Nc1cccc2c1C(=O)N(C(=O)/C=C/c1cccc(Br)c1)C2=O | -2.5% | 40.1* | -5.0% | 15.0% | -43.2% | 42.5*
O=C(/C=C/Nc1ccccc1Br)c1ccccn1 | nt | -7.0 | -7.1% | -1.1% | nt | -20.5
CCn1cc(Br)c(C(=O)NCc2ccco2)n1 | nt | -2.9 | -2.0% | 4.6% | nt | 19.5
CCCCC(=O)Nc1cccc(-c2csc(-c3ccccc3)n2)c1 | -19.3% | 12.3 | -9.9% | 10.5% | ? | 60.6*
SMILES | SARS PLP yeast | CHX counter | AmpC inh detg | AMA1 RON2 block | AmpC no deterg | Shiga toxin inh
CCn1cc(C(=O)NCCCOC)c(=O)c2cc(S(=O)(=O)N3CCCC3)ccc21 | 3.7% | -3.9 | 4.4% | -8.0% | 32.4% | 2.9
COc1ccc(Cn2ccc3nc(C)c(C(=O)Nc4cccc(SC)c4)cc3c2=O)cc1 | nt | nt | 3.0% | nt | nt | nt
CCCNS(=O)(=O)c1ccc(CCC(=O)NCc2ccco2)cc1 | 1.1% | -2.3 | -8.7% | 6.4% | -15.4% | -12.2
Cc1cccc(CSCCNC(=O)COc2ccc(Cl)cc2)c1 | -6.2% | -2.0 | -1.9% | 9.4% | -13.3% | -8.1
COc1ccc(CN=C(Nc2ccccc2)SC2CC(=O)NC2=O)cc1 (centres undefined) | 1.3% | 44.3* | 1.2% | -8.1% | -14.2% | 143.4*
CC1CCCN(c2ccc(C(=O)NCC3CCCO3)cn2)C1 (centres undefined) | -2.8% | 24.8* | -1.9% | -1.0% | 0.199µM* | 52.1
O=C(Nc1ccc(N2CCOCC2)cc1)C1CC1 | 3.6% | 10.3 | ? | -9.3% | -18.9% | 44.0
COCCNc1c(-c2ccc(OC)cc2)nc2ccc(Cl)cn12 | -1.1% | 29.1 | -1.5% | 17.3% | -5.9% | 61.7*
COc1ccc(C2CC(c3cccc(Cl)c3)n3nc(N)nc3N2)cc1 (centres undefined) | 0.9% | -2.4 | ? | 29.7% | 0.891µM* | -5.6
COc1ccc(OC)c(/C=C/C(=O)N2C(=O)c3cccc(N)c3C2=O)c1 | -19.0% | 1.0 | -2.0% | 3.4% | 31.6µM* | 23.5
O=C(CN1CCN(S(=O)(=O)c2ccc(F)cc2)CC1)Nc1ccc(F)cc1F | -2.2% | 60.1* | -0.7% | -3.9% | 30.7% | 37.5*
CC1(C)S[C@@H]2[C@H](NC(=O)COc3ccccc3)C(=O)N2C1C(=O)OCc1cc2ccccc2n1S(=O)(=O)c1ccccc1 (some centres undefined) | 6.8% | -3.4 | ? | nt | 8.91µM* | -12.1
Cc1cccc(OCc2nc(-c3cccnc3)no2)c1 | 5.1% | 15.3* | -7.9% | 4.5% | -19.0% | +
NC(=O)C1(N2CCCCC2)CCN(Cc2ccc(F)cc2)CC1 | 2.8% | -3.1 | 4.0% | -5.6% | -6.5% | -8.9
O=C(CCNS(=O)(=O)c1ccccc1C(F)(F)F)N1CCN(C(c2ccccc2)c2ccccc2)CC1 | 1.7% | nt | -13.7% | -1.9% | 14.4% | nt
COc1ccc(C(C(=O)NC2CCCCC2)N(Cc2ccco2)C(=O)CNC(=O)c2ccco2)cc1 (centres undefined) | nt | nt | nt | 12.3% | nt | nt
CCn1c(/C=C\c2ccccc2C)nc2ccccc2c1=O | 1.2% | 23.4* | 5.5% | 49.0% | -4.4% | 81.7*
CN(CCN1CCc2ccccc2C1)Cc1nc(Cc2ccccc2F)no1 | -0.2% | 2.2 | 6.0% | -6.5% | 67.8% | -6.9
Cc1nnc(SCC(=O)Nc2ccc(S(N)(=O)=O)cc2)n(N)c1=O | nt | nt | nt | 68.6% | -19.5% | nt
CCOC(=O)c1sc(-c2ccccc2)cc1N | -13.3% | 58.8* | 2.0% | 13.3% | -23.7% | 115.7*
